Source: PubChem BioAssay (NCI)
This is part of a sample that, as a whole, favours compounds with a hit. Of some 79,000 tested, about 15% had one in any assay. Calls of active or inactive are those of the source. Rule as the data show it: active = growth inhibition above about 70%; inactive = the rest.

Assay: NCI Yeast Anticancer Drug Screen. Data for the rad50EPP+ strain (AID 151);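 also: 0% = growth of vehicle-treated control cultures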
Details: S. cerevisiae rad50 mutant strain, active compounds read high
Procedure: Growth inhibition of yeast strains with defined genetic alterations is measured as a screen for potential anti-cancer activity. Selected strains with alterations in DNA damage repair or cell cycle control were exposed to compounds and growth inhibition was measured relative to vehicle treated controls. The strain used in this assay is rad50EPP+

Measured: growth inhibition

O=[N+]([O-])c1cccc2nccc(NCCCO)c12
inactive: at 1.2 µM 14% | at 3.7 µM 13% | at 11.0 µM 20% | at 33.0 µM 27% | at 100.0 µM 46%

CN(C)Cc1cc(N=Nc2ccc(Cl)cc2)cc(CN(C)C)c1O
inactive: at 1.2 µM -3% | at 3.7 µM -1% | at 11.0 µM 15% | at 33.0 µM 43%
active: at 100.0 µM 91%

OC(c1ccc(F)cc1)(c1ccc(F)cc1)C1CC1
inactive: at 1.2 µM -10% | at 3.7 µM -17% | at 11.0 µM -35% | at 33.0 µM -26% | at 100.0 µM 11%

C#CCCCc1ccccc1
inactive: at 1.2 µM -65% | at 3.7 µM -72% | at 11.0 µM -55% | at 33.0 µM 23% | at 100.0 µM 67%

CCCCCCCCCCCC(=O)N(C)C
active: at 100.0 µM 90%
inactive: at 1.2 µM 5% | at 3.7 µM 18% | at 11.0 µM 20% | at 33.0 µM 47%

CCCCCCCCCCCCCCCCCCOCC(O)COP(=O)(O)OCC1OC(n2cc(F)c(=O)[nH]c2=O)CC1O (stereo not given)
active: at 11.0 µM 70% | at 33.0 µM 88% | at 100.0 µM 89%
inactive: at 1.2 µM 42% | at 3.7 µM 38%

CCCCCCCCCCCCCCCCCCNC
inactive: at 1.2 µM 14% | at 3.7 µM 10% | at 11.0 µM 8% | at 33.0 µM 48%
active: at 100.0 µM 89%

CN1CCc2ccccc2C1Cc1ccccc1NC(=O)c1sc2ccccc2c1Cl (stereo not given)
inactive: at 1.2 µM -21% | at 3.7 µM -9% | at 11.0 µM 19% | at 33.0 µM 68%
active: at 100.0 µM 83%
